According to PubChem BioAssay (NCATS):
“And” between values parts separate entries of the source, which are not always exact repeats. Equal entries are not always repeated. Inconclusive results are not listed.

test: qHTS Assay for Lipid Storage Modulators (AID 1519); conditions: Drosophila S3 cells, BODIPY lipid droplet/cell ratio, laser cytometry; measured here: lipid channel max response; cells loaded with oleic acid
How it was run: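 Cells seeded at 5,000 per well were treated with compounds over a concentration series and loaded with oleic acid (400 uM, as added). Lipid droplet fluorescence (488 nm excitation, 500-530 nm channel) was read by laser-scanning cytometry and normalized to 20 uM Triacsin C.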

SMILES | max response
CC(C)=CCOc1c2occc2cc2ccc(=O)oc12 | 25.6%
NCC(O)c1ccc(O)cc1 (stereo not given) | 23.7%
O=P1(NCCCl)OCCCN1CCCl (stereo not given) | -6.2%
O=C1NCN(c2ccccc2)C12CCN(CC1COc3ccccc3O1)CC2 (stereo not given) | 12.8%
CN1C[C@H](CNC(=O)OCc2ccccc2)C[C@@H]2c3cccc4c3c(cn4C)C[C@H]21 | -33%
CC(CCc1ccccc1)NC(C)C(O)c1ccc(O)cc1 (stereo not given) | 0.25%
CC(=O)[C@H]1CC[C@H]2[C@@H]3CC[C@H]4C[C@H](O)CC[C@]4(C)[C@H]3C(=O)C[C@]12C | 15.5%
NCC1(CC(=O)O)CCCCC1 | -6.8% and 4.42%
CC[N+]1(C)CCCC(OC(=O)C(O)(c2ccccc2)c2ccccc2)C1 (stereo not given) | 23.3%
CNCCC(Oc1ccc(C(F)(F)F)cc1)c1ccccc1 (stereo not given) | 3.92%
Cc1ccc(S(=O)(=O)N[C@@H](CCCCN)C(=O)CCl)cc1 | 0.09%
CC(C)C(=O)Nc1ccc([N+](=O)[O-])c(C(F)(F)F)c1 | -1.94% and 19.5%
CCCC(C)(COC(N)=O)COC(=O)NC(C)C (stereo not given) | 29.5% and 22.2%
O=c1c(O)c(-c2ccc(O)c(O)c2)oc2cc(O)cc(O)c12 | -93.3% and 29.8%
Cc1cc2c(C(C)C)c(O)c(O)c(C=O)c2c(O)c1-c1c(C)cc2c(C(C)C)c(O)c(O)c(C=O)c2c1O | -19.7%
NCCc1cc(O)c(O)cc1O | 16.6%
CC(C)=CC1C(C(=O)OCc2cccc(Oc3ccccc3)c2)C1(C)C (stereo not given) | 23.2%
Cc1ncc(CNC(=O)N(CCCl)N=O)c(N)n1 | 18%
CCC1(C2=NCCN2)Cc2ccccc2O1 (stereo not given) | -2.07%
c1ccc2c(c1)OCC(C1=NCCN1)O2 (stereo not given) | 9.22%
